Source: PubChem (several laboratories)
Rows were chosen to be rich in hits. Some 12% of all compounds tested hit in one or more screens of this group.
Cav3 T inh: inhibitors of human Cav3.2 T-type calcium channel; 100,000 tested, 4% active; B-score at 10 µM; Cav3.2-expressing cells, Fluo-4 calcium fluorescence FDSS; hits give low values; O95180;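 active = single-dose well whose peak fluorescence ratio is a statistical outlier from its plate by either plate-standardised score or position-corrected B-score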
PostGolgi ctrl: yeast control strain growth, post-Golgi counter-screen; efflux-deficient yeast background strain, growth absorbance A615, 16 h; inhibition, % at 10 µM; 98,000 tested, 5% active
PLAP activator: human PLAP activation | purified PLAP enzyme, luminescent substrate read-out; hits give high values | activation fold at 20 µM | 96,000 tested, 1.2% active | AID 696; in the data active = activation fold above about 2
PostGolgi yeast: growth inhibition of a yeast mutant, post-Golgi transport screen; inhibition, % at 10 µM; 98,000 tested, 0.9% active; post-Golgi transport phenotypic cell assay; AID 739;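 also: yeast cells grown in 1536-well plates; yeast grown about 18 h at 30C before absorbance read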
DAT uptake mod: modulates human dopamine transporter uptake under cocaine. B-score at 10 µM. LLC-PK1 hDAT cells, [14C]-dopamine uptake with cocaine IC80; actives deviate in either direction. 110,000 tested, 1.3% active. AID 449768;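 active = Z score or B-score, a plate-position-corrected score, falls beyond the plate's 99.7% confidence bounds, in either direction; inactive = both scores lie inside the 99.7% bounds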;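 also: scored against the spread of the other compound wells on the same plate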
D1 mod: allosterically modulates the human D1 dopamine receptor. HEK293 D1, CRE-luciferase, dopamine EC30 potentiation; actives deviate in either direction. 58,000 tested, 5.9% active. B-score at 10 µM. AID 641. P21728;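 active = luminescence count or its row- and column-corrected plate score outside the 99.7% band of the plate's sample wells, on either side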
D1 PAM confirm: D1 receptor (human) allosteric modulation, confirmed; shares compounds with D1 mod; HEK293 D1 CRE-luciferase, dopamine EC30 potentiation; hits give high values; luminescence at 10 µM; 2,200 tested, 88% active; AID 642;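 active = luminescence in either of two replicates above the same-plate mean plus 3 SD of the low-dose dopamine control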
D1 no dopamine: activates D1 CRE-luciferase signal without dopamine present. shares compounds with D1 mod. HEK293 D1 CRE-luciferase, luminescence, no dopamine; hits give high values. luminescence at 10 µM. 1,900 tested, 0.8% active; in the data active = luminescence above about 3900
Isoprot counter: alters isoproterenol CRE-luciferase response in HEK293 cells; 2,200 tested, 63% active; calls only at 10 µM; shares compounds with D1 mod; HEK293 D1 CRE-luciferase, isoproterenol EC30 counter-screen;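 active = luminescence in either replicate above plate mean of wells with a partly effective reference agonist dose plus 3 SD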;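 also: isoproterenol raises cAMP through native beta-adrenoceptor Gs so signal bypasses D1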
* hit, by the source's call; i = inactive; x = not tested or not shown; + = active, no number. Rule as the data show it, unless noted: active = inhibition above about 30%; inactive = the rest.

SMILES | Cav3 T inh | PostGolgi ctrl | PLAP activator | PostGolgi yeast | DAT uptake mod | D1 mod | D1 PAM confirm | D1 no dopamine | Isoprot counter
CCN(CC)CCN=Cc1c(O)n(CCc2ccccc2)c(=O)[nH]c1=O | 1.3 | 4 | 1 | -5 | 0.18 | x | x | x | x
O=C(N/N=C1/CN2CCC1CC2)c1cc2ccccc2cc1O | -0.021 | 15 | 1.1 | -5 | -8.2* | x | x | x | x
COCCCn1c(N)c(C(=O)OC(C)COC)c2nc3ccccc3nc21 (centres undefined) | 0.92 | 2 | 1.7 | 17 | 0.92 | 5.6* | 8820* | 1816 | i
COC1C(OC(=O)c2ccc(C)[nH]2)C(O)C(Oc2ccc3c(O)c(NC(=O)c4ccc(O)c(CC=C(C)C)c4)c(=O)oc3c2Cl)OC1(C)C (centres undefined) | -0.073 | x | x | x | 0.72 | x | x | x | x
CN(C)CCN=Cc1c(O)n(-c2cccc(C(F)(F)F)c2)c(=O)[nH]c1=O | 0.6 | -9 | 1.1 | 0 | -0.045 | -0.56 | x | x | x
CCOc1cc2[nH]c(=S)n(CCCC(=O)N3CCC4(CC3)OCCO4)c(=O)c2cc1OCC | 1.2 | 39* | 1.8 | 6 | 0.92 | 0.85 | x | x | x
CCOP(=O)(C#CC(C)(C)C)C(O)(c1ccccc1)C(F)(F)F (centres undefined) | -5.6* | 22 | 0.9 | 1 | 0.76 | -0.45 | x | x | x
COCCCn1c(N)c(C(=O)Nc2sc3c(c2C(=O)OC)CCCC3)c2nc3ccccc3nc21 | 0.16 | 2 | 1.1 | 10 | 1.5 | x | x | x | x
COCCCNC(=O)c1c(NC(=O)c2ccccc2Cl)n(Cc2ccccc2)c2nc3ccccc3nc12 | -4.2 | 10 | 1.4 | -5 | 0.021 | x | x | x | x
CCC(=NCc1ccc2c(c1)OCO2)c1c(O)n(C2CCCCC2)c(=O)[nH]c1=O | -5.8* | 67* | 1.3 | 22 | 0.85 | 0.0085 | x | x | x
C=CCn1c(O)c(C(C)=NCc2cc(OC)cc(OC)c2)c(=O)[nH]c1=O | 0.18 | 8 | 1.7 | -1 | 0.05 | 3.2* | 9872* | 1756 | +
CCC(C)NC(=O)c1c(N)n(CCCOC)c2nc3ccccc3nc12 (centres undefined) | -1.5 | 28 | 2* | 0 | 2.3 | 5.1* | 9844* | 1520 | +
COCCNC(=O)c1c(N)n(Cc2ccco2)c2nc3ccccc3nc12 | -1.6 | 51* | 1.4 | -1 | 2 | x | x | x | x
CCOC(=O)c1c(C)n(Cc2ccccc2)c2ccc(OCC(O)CN3C(=O)CNC3=O)cc12 (centres undefined) | -1.1 | 19 | 1.2 | 3 | 1.7 | 10* | 22384* | 1552 | +
CC1(C)CSC(Nc2ccc(F)c(Cl)c2)=N1 | -0.15 | -7 | 0.8 | -2 | -0.45 | x | x | x | x
Cn1c(=O)cc(OCCCC(=O)N2CCC3(CC2)OCCO3)c2ccccc21 | 1.5 | 1 | 1.2 | 6 | -0.68 | x | x | x | x
COC(=O)C1=C(c2cc3ccccc3o2)C[C@@H]2CC[C@H]1N2C(=O)NCc1cccc2ccccc12 | -3.6* | x | x | x | 1.8 | x | x | x | x
CCC(C)OC(=O)c1c(N)n(Cc2cccs2)c2nc3ccccc3nc12 (centres undefined) | -1.4 | 50* | 1 | 16 | 0.026 | x | x | x | x
CCOP(=O)(OCC)C(NC(C)=O)C(Cl)(Cl)Cl (centres undefined) | -0.27 | 9 | 1 | 25 | -0.38 | x | x | x | x
Nc1c(C(=O)OCc2ccccc2)c2nc3ccccc3nc2n1Cc1cccs1 | x | 27 | 1 | 7 | -0.3 | x | x | x | x
CCOC(=O)N(c1ccccc1)P1(=S)OCCO1 | 1.2 | 4 | 1 | -6 | -0.38 | 7.4* | 19704* | 1752 | +
CC1(C)CN=C(Nc2ccc(F)c(F)c2)S1 | 1 | 6 | 0.7 | 1 | 0.069 | 12* | 25280* | 1544 | +
COC(=O)C1=C(c2cc3ccccc3o2)C[C@@H]2CC[C@H]1N2C(=O)NCc1ccco1 | -1.5 | x | x | x | -0.29 | x | x | x | x
NCCc1ccc(O)cc1 | 0.53 | -7 | 1.1 | -1 | 0.0023 | 5.1* | 7676* | 17832* | +
CCCCOCCCn1c(N)c(C(=O)OC(C)COC)c2nc3ccccc3nc21 (centres undefined) | -0.73 | 18 | x | 5 | -0.39 | 6.7* | 11516* | 1488 | +
SMILES | Cav3 T inh | PostGolgi ctrl | PLAP activator | PostGolgi yeast | DAT uptake mod | D1 mod | D1 PAM confirm | D1 no dopamine | Isoprot counter
CCC(=NCc1ccco1)c1c(O)[nH]c(=O)[nH]c1=O | 0.23 | 10 | 0.9 | 16 | -0.00068 | 8.6* | 16800* | x | +
CC#CP(=O)(OCC)C(O)(c1ccccc1)C(F)(F)F (centres undefined) | -0.16 | 0 | 0.8 | 6 | 0.022 | 0.31 | x | x | x
COC(=O)N(c1ccccc1)P1(=S)OCCO1 | 0.47 | 11 | 1.1 | -14 | -0.55 | 5.3* | 11592* | 1628 | +
O=C(COc1ccccc1)N1CCN(CC(O)COc2ccccc2)CC1 (centres undefined) | 1.7 | -4 | 1.8 | -8 | -0.16 | 0.52 | x | x | x
CNCCc1ccc(OC)c(OC)c1 | -0.016 | x | x | x | 0.36 | x | x | x | x
COc1cccc(-c2cc(C(F)(F)F)n3nc(C(=O)N4CCC5(CC4)OCCO5)cc3n2)c1 | -0.6 | 13 | 1.4 | 23 | 0.97 | 2.4* | 9588* | x | i
CCC(C)C1NC(=O)C(C(C)=O)=C1O (centres undefined) | -0.41 | x | x | x | 0.038 | x | x | x | x
CN1CC[C@@H](c2ccc(F)cc2)[C@H](COc2ccc3c(c2)OCO3)C1 | -1.7 | x | x | x | -0.6 | x | x | x | x
O=C(CCCOc1ccc(Cl)cc1Cl)N1CCC2(CC1)OCCO2 | -2.2 | 10 | 1.4 | 2 | -0.4 | 6.6* | 8848* | 1464 | +
CCN(CCCl)Cc1ccccc1Br | -5.1* | x | x | x | 0.28 | x | x | x | x
CC(C)(C)P(=O)(c1ccncc1)N1CCCC1 (centres undefined) | 0.69 | 14 | 1.2 | -1 | 6.2* | -0.16 | x | x | x
COCCNC(=O)c1c(NC(=O)c2ccco2)n(Cc2ccccc2)c2nc3ccccc3nc12 | -2.9 | 3 | 1.7 | 2 | 0.92 | 4.3* | 10288* | 1576 | i
O=c1[nH]c2ccccc2c(=O)n1-c1cccc(Cl)c1 | 0.14 | 4 | 0.9 | -2 | x | 9.2* | 10464* | 1816 | +
O=C(c1cnn2c(C(F)(F)F)cc(-c3ccccc3)nc12)N1CCC2(CC1)OCCO2 | 1.3 | 2 | 1.1 | -8 | -1 | x | x | x | x
CCC(=NCCO)c1c(O)n(C2CCCCC2)c(=O)[nH]c1=O | 0.043 | 5 | 1 | 0 | -0.027 | -0.05 | x | x | x
CCOC(=O)c1c(C)n(Cc2ccc3c(c2)OCO3)c2ccc(O)cc12 | 0.0073 | 2 | 0.9 | 3 | 0.46 | x | x | x | x
CCOC(=O)c1cncn1[C@H](C)c1ccccc1 | 0.9 | x | x | x | -0.12 | x | x | x | x
CC(=O)N1N=C2C3CCN(CC3)C2C1c1ccccc1 (centres undefined) | -3.9* | -3 | 1 | 16 | -0.1 | x | x | x | x
COC(=O)C1=C(c2cc3ccccc3o2)C[C@@H]2CC[C@H]1N2C(=O)N1CCC(O)CC1 | 0.54 | x | x | x | 1.6 | x | x | x | x
O=C(CSC1c2ccccc2-c2ccccc21)N/N=C/c1ccccc1O | -3.1 | 12 | 1.4 | 4 | 0.86 | x | x | x | x
CCOC(=O)c1c(C)n(Cc2ccco2)c2ccc(O)cc12 | 0.32 | 14 | 1.1 | -8 | 0.28 | 1.3 | x | x | x
CC(C)(C)OC(=O)c1c(N)n(Cc2ccco2)c2nc3ccccc3nc12 | -5.3* | 22 | 2.1* | 2 | 0.45 | 0.39 | x | x | x
Oc1cccc2nc3ccccc3nc12 | 0.48 | x | x | x | -0.42 | x | x | x | x
